Laboratory results from PubChem BioAssay (NCI).
Values joined by “and” are separate entries in the source; they are usually repeats but may differ in a detail not shown here. Identical values can stand only once. This is part of a sample that, as a whole, favours compounds with a hit. Of some 83,000 tested, about 20% had one in any assay.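 Single-dose data. Exposure time 48 hours. Values below 10 considered active.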 Active and inactive are the calls of the source.

These compounds were tested on HT29 colon (assay: NCI-60 one-dose screen, 48 h (100 = growth as untreated, 0 = no growth, -100 = all killed)). Conditions: 10 µM unless noted.

Row | Structure (SMILES) | growth
1 | CC(=O)OC(C)C(=O)NCC(C)O (configuration not stated) | 110% (inactive)
2 | Nc1cc(N)c(N)cc1N | 82.4% (inactive)
3 | c1ccc(CNCCNCc2ccccc2)cc1 | 108% (inactive)
4 | CC(=O)NCC(=O)c1ccc([N+](=O)[O-])cc1 | 107% (inactive)
5 | O=C(O)CCCl | 108% (inactive)
6 | Oc1ccc(Cc2ccccc2Cl)c(O)c1 | 106% (inactive)
7 | COc1ccc(Nc2ccc3ccccc3c2)cc1 | 64.9% (inactive)
8 | Cc1cc(-c2ccc(N=Nc3ccc4c(S(=O)(=O)O)cc(S(=O)(=O)O)c(N)c4c3O)c(C)c2)ccc1N=Nc1ccc2c(S(=O)(=O)O)cc(S(=O)(=O)O)c(N)c2c1O | 83.6% (inactive)
9 | CCCCCCCCCCCCCCCc1ccc(N)c(OC2OC(CO)C(O)C(O)C2O)c1 (configuration not stated) | 103% (inactive)
10 | CC1=C/C(O)CC(=O)Cc2nc(co2)C(=O)N2CCC=C2C(=O)OC(C(C)C)C(C)/C=C\C(=O)NC/C=C\1 (configuration not stated) | 76.7% (inactive)
11 | Cl | 106% (inactive)
12 | CCCCOC(=O)/C=C\C(=O)NC(N)=O | 97% (inactive)
13 | Cn1cnc([N+](=O)[O-])c1Sc1ncn[nH]1 | 104% (inactive)
14 | CCCCCCCCCCCCCCCCC(C(=O)O)C(O)(CC(=O)O)C(=O)O (configuration not stated) | 93.9% (inactive) and -31.8% (active)
15 | CCc1cc(C)cc(O)c1 | 99.4% (inactive)
16 | c1ccc2c(c1)OC1OC2Oc2ccccc21 | 95.6% (inactive)
17 | CC(C)NC(=O)N/C=C(\C#N)C(N)=O | 107% (inactive)
18 | O=[N+]([O-])c1cccc(SSc2cccc([N+](=O)[O-])c2)c1 | 102% (inactive)
19 | CC(C)C(C)(C)c1ccc(O)cc1 | 102% (inactive)

Row | Structure (SMILES) | growth
20 | ClCCOCCOc1ccc(C2CCCCC2)cc1 | 106% (inactive)
21 | Cc1cc2ccccc2cn1 | 109% (inactive) and 102% (inactive)
22 | N#CC(C#N)N=Nc1ccc(Cl)cc1 | 24.7% (inactive)
23 | O=CN1CCCCC1 | 108% (inactive)
24 | C/C(=C\c1ccccc1)c1ccccn1 | 113% (inactive)
25 | OC1COC(OCc2ccccc2)C(O)C1O (configuration not stated) | 111% (inactive)
26 | OCC1OC(O)C(O)C(O)C1O (configuration not stated) | 92.5% (inactive)
27 | COc1ccc(C(=O)CC(c2ccccc2)C(C#N)c2ccccc2)cc1 (configuration not stated) | 82.3% (inactive)
28 | NC1CCC(C(=O)O)CC1 (configuration not stated) | 101% (inactive) and 102% (inactive)
29 | Nc1ccc2c(O)cc(S(=O)(=O)O)cc2c1 | 102% (inactive) and 106% (inactive)
30 | CN1CNC(=O)NC1 | 101% (inactive)
31 | COc1ccc(N/C=C/C2=[N+](C)c3ccccc3C2(C)C)c(OC)c1 | 87.4% (inactive)
32 | N#CC(C#N)N=Nc1cc(Cl)ccc1Cl | 101% (inactive)
33 | Nc1nc(N)c2[nH]cnc2n1 | 101% (inactive)
34 | Cc1cc(-c2cc(C)c(O)c(C)c2)cc(C)c1O | 96.1% (inactive)
35 | Fc1ccc([I+]c2ccc(F)cc2)cc1 | 38.2% (inactive)
36 | COc1cc(C(O)C2C(=O)OCC2C2(c3ccc4c(c3)OCO4)SCCCS2)cc(OC)c1OC (configuration not stated) | 102% (inactive)
37 | OCCN1CCCCCCC1 | 106% (inactive)
